Mdm2-MdmX inh: disrupts the human Mdm2-MdmX interaction. O15151+Q00987. SaOS-2 split-luciferase Mdm2/MdmX complementation, luminescence. inhibition, % at 8 µM. 3% of 330,000 active;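 active = inhibition of at least 50% at 8 µM in the primary screen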
Target sequence (O15151 whole entry, looked up): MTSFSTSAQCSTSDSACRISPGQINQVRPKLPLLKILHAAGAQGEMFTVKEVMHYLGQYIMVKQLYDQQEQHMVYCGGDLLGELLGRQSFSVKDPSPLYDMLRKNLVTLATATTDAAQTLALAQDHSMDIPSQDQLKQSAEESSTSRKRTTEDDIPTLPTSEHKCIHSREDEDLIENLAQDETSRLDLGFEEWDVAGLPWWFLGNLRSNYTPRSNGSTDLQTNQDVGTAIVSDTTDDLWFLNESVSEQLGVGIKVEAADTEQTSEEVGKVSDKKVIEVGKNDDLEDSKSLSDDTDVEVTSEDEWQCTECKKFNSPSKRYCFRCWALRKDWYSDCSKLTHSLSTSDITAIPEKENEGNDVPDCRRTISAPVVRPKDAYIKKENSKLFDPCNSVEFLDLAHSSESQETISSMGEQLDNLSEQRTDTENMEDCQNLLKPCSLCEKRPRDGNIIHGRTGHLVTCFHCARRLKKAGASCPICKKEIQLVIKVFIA
Target sequence (Q00987 whole entry, looked up): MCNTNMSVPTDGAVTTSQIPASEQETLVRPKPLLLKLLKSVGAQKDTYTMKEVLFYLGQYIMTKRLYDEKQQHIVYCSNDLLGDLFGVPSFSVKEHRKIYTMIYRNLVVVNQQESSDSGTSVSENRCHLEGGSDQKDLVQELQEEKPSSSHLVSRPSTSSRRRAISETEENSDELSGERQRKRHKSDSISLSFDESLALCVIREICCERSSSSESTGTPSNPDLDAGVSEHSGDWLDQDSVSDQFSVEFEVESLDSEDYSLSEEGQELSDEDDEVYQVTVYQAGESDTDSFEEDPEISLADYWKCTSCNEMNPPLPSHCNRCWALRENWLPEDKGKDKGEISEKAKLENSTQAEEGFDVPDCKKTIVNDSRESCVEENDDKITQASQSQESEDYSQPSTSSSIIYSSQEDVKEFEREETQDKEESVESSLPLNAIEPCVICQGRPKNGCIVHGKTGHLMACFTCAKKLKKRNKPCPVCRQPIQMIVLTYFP
KLF5 inhibitor: inhibitors of KLF5 expression | 0.23% of 290,000 active | AID 1700 | DLD-1 KLF5 promoter-luciferase reporter, luminescence | inhibition, % at 5 µM;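 active = inhibition above a per-plate limit of that plate's mean compound inhibition plus 3 SD, cut at about 60% in these data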;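 note: 0% = DMSO wells and 100% = LY294002 at 200 µM; higher means less KLF5 promoter-driven luciferase light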
aSyn 5UTR inh: MLPCN primary screen, SNCA 5' untranslated region; alpha-synuclein 5'UTR reporter, inhibitor activity; inhibition, % (tested at 7.5 µM); 0.82% of 300,000 active; AID 1813; in the data active = inhibition above about 60%; inconclusive = no clear call, values can overlap the other calls;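 note: H4 neuroglioblastoma cells stably carrying SNCA 5'UTR luciferase fusion; 0% = DMSO wells and 100% = positive control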
Gli-Sufu antag: antagonists of Gli-Sufu signaling; Sufu-KO-LIGHT fibroblasts, Gli luciferase reporter luminescence; inhibition, % at 5 µM; AID 588413; 0.74% of 340,000 active;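 active = inhibition above about 55%, limit read from the data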;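 note: 0% = DMSO-treated cells and 100% = wells with medium but no cells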
697 NFkB inh: inhibitors of the PMA/ionomycin-induced NF-kB reporter in 697 B cells | 697 B-cell NF-kB luciferase reporter, 16 h | inhibition, % at 4 µM | 0.33% of 330,000 active | AID 435022; in the data active = inhibition above about 35%
Jurkat NFkB inh: inhibitors of the PMA/ionomycin-induced NF-kB reporter in Jurkat cells. inhibition, % at 4 µM. PMA/ionomycin-induced NF-kB luciferase reporter, luminescence. 0.53% of 330,000 active. AID 435003; in the data active = inhibition above about 50%
Mdm2-MdmX conf: human Mdm2/MdmX binding inhibition, confirmed | shares compounds with Mdm2-MdmX inh | luminescent assay | inhibition, % at 8 µM | 55% of 10,000 active | AID 489028; in the data active = inhibition above about 40%
Full FLuc ctr: counter-screen for Mdm2/MdmX inhibitors: full-length luciferase; shares compounds with Mdm2-MdmX inh; SaOS-2 full-length luciferase counterscreen, luminescence; inhibition, % at 8 µM; 77% of 6,200 active; AID 504607;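 active = mean inhibition at 8 µM reaching about 37%, which flags the compound as non-specific, limit read from the data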;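 note: p53-null SaOS-2 cells with luciferase driven by a doxycycline-inducible promoter; compound on cells about two nights before reading with doxycycline added after day one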
* hit, by the source's call; ? = inconclusive; nt = not tested or not shown. In the library only some 4.1% were active in any assay of this set; here they are far more common.

SMILES	Mdm2-MdmX inh	KLF5 inhibitor	aSyn 5UTR inh	Gli-Sufu antag	697 NFkB inh	Jurkat NFkB inh	Mdm2-MdmX conf	Full FLuc ctr
Cc1ccc(N(Cc2cc(=O)[nH]c3ccccc23)C(=O)CCl)c(C)c1	100*	-40	27	4	-21	32	100*	54*
Cc1cccc(-n2cnc3c(c2=O)c2nc4ccccc4nc2n3Cc2ccco2)c1	54*	nt	14	7	2	29	26	nt
Cc1cc(C)cc(OC(=O)CS(=O)c2ccc(C(F)(F)F)cc2[N+](=O)[O-])c1 (centres undefined)	50*	-45	-29	-13	14	-13	40*	55*
COc1cc(C2=NOC(C(=O)NCc3cccnc3)C2)cc(OC)c1OC (centres undefined)	-4	-22	8	21	-7	-4	nt	nt
O=C(Nc1nnc(-c2ccccc2SCc2ccccc2)s1)Nc1ccccc1F	76*	-1	-28	7	2	-14	17	nt
Cc1nn(CC(=O)NCCCN2CCN(Cc3ccccc3)CC2)c(=O)c2cc(-c3ccccc3)nn12	31	19	26	35	-3	4	nt	nt
Cc1ccc2nc(/N=C(\N)NC(=O)NC3CCCCC3)nc(C)c2c1	65*	2	-149	12	-16	23	46*	57*
O=C(N/N=C/c1ccc(F)cc1)c1c(O)c2ccccc2[nH]c1=O	88*	-22	43	-14	-1	-7	4	nt
COc1ccc2c(c1)OC[C@H]1[C@H]2N2C(=O)c3cc(C)ccc3NC(=O)[C@@]2(C)[C@H]1c1ccccc1	29	nt	nt	8	7	1	nt	nt
Cc1cc(C)nc(NC(=O)c2c(F)c(F)c(F)c(C(=O)Nc3cc(C)cc(C)n3)c2F)c1	83*	nt	-70	11	-2	33	65*	18
CC(=O)Nc1nc(C)c(-c2csc(Nc3cccc(C(C)=O)c3)n2)s1	82*	-19	26	0	12	8	46*	41*
O=C1c2ccc(Cl)cc2S(=O)(=O)c2cccc(C(=O)N3CCC(Cc4ccccc4)CC3)c21	68*	nt	nt	3	14	-1	-3	nt
C/C(=N\NC(=O)Cc1ccc(Cl)cc1)c1ccccc1O	57*	-7	15	0	16	-7	44*	43*
Cc1ccc2c(c1)c1c3n2CCCNC3CCC1 (centres undefined)	22	-21	-1	1	0	11	nt	nt
CN1CCN(NC(=O)c2ccc(S(=O)(=O)N3CC4(C)CC3CC(C)(C)C4)cc2)CC1 (centres undefined)	8	6	4	5	-1	1	nt	nt
O=C(Nc1ccccc1)c1cc(N2CCOCC2)nc2ccccc12	17	9	22	-1	14	9	nt	nt
COc1ccc2sc(-c3ccccc3OC)c(-c3ccc(OCCN4CCOCC4)cc3)c2c1	30	nt	nt	-2	-8	nt	nt	nt
C=CCCC(=O)Nc1nc(C)c(-c2csc(Nc3cc(OC)ccc3OC)n2)s1	66*	29	55	6	-4	46	60*	46*
CCN1C(=O)[C@H]2[C@H]3CN=C(SCc4ccc(Cl)cc4)N3[C@@](C)(C(=O)OC)[C@H]2C1=O	-1	nt	nt	-2	0	nt	nt	nt
Cc1ccccc1S(=O)(=O)Cc1ccc(C(=O)N2CC(C)CC(C)C2)o1 (centres undefined)	-2	23	-8	1	0	0	nt	nt
COc1ccc(Nc2c3c(nc4ccccc24)CCCC3)cc1OC	25	-34	-21	24	-59	-7	nt	nt
Fc1ccc(-c2nn(-c3ccccc3)cc2CNCc2ccccc2)cc1	38	-1	4	9	21	9	nt	nt
CCCC1(c2ccccc2)NC(=O)N(CC(=O)Nc2sc(-c3ccccc3)cc2C(=O)OCC)C1=O (centres undefined)	77*	-4	-7	4	14	3	55*	53*
CC(C)(CN1CCCC1)NS(=O)(=O)c1ccc(Cl)cc1	-27	11	10	-12	4	5	nt	nt
Cc1ccc2nc(N3CCN(c4cccc(C)c4C)CC3)c3nnnn3c2c1	-9	-9	25	5	-14	-2	nt	nt
SMILES	Mdm2-MdmX inh	KLF5 inhibitor	aSyn 5UTR inh	Gli-Sufu antag	697 NFkB inh	Jurkat NFkB inh	Mdm2-MdmX conf	Full FLuc ctr
COCCn1c(=NC(=O)CCS(=O)(=O)c2ccccc2)sc2cc(C(=O)OC)ccc21	19	-28	9	12	-20	5	nt	nt
Cc1ccc2c(SCC(=O)NCc3ccco3)nc(-c3ccc(F)cc3)nc2c1	82*	-6	-41	5	9	8	-6	nt
CCCCC(=O)Nc1ccc(C(=O)Nc2ccc(S(=O)(=O)Nc3ccc(C)cc3)cc2)cc1	63*	-9	53	1	-45	8	39	41*
Cc1ccc(-c2nn(C)c(=O)c3ccccc23)cc1S(=O)(=O)NCCO	20	11	30	-3	5	0	nt	nt
Clc1ccc2nc(-c3ccc4c(c3)OCO4)cn2c1	-5	15	57	-113	-210	-144	nt	nt
O=C1CCCN1CC(O)CS(=O)(=O)c1ccccc1 (centres undefined)	5	-24	3	1	6	2	nt	nt
CCN(CC)CCCN(C(=O)c1cccc(C)c1)c1nc(-c2ccc(OC)cc2)cs1	56*	-4	12	nt	-28	-8	34	84*
O=C(CNC(=O)c1ccccc1F)OCCOc1cccc(Cl)c1	34	nt	10	-8	13	4	nt	nt
CC(C)(C)OC(=O)C[C@@H]1C/C=C\C[C@@H](CC(=O)N(CCO)Cc2ccccc2)C(=O)NC[C@H](c2ccccc2)OC1=O	60*	nt	nt	7	24	4	40*	71*
O=C(NN1CCCCCC1)c1ccccc1F	nt	nt	nt	14	nt	nt	nt	nt
O=C(Nc1ccc([N+](=O)[O-])cc1)c1ccc(S(=O)(=O)N2CCCC2)cc1	8	-15	12	2	5	13	nt	nt
CS(=O)(=O)c1ccc(C(=O)NC2CCCCC2)cc1	55*	-27	-11	8	-8	-2	18	nt
CC(=O)c1c(C)[nH]c(C(=O)OCc2nnc(-c3ccc([N+](=O)[O-])cc3)o2)c1C	53*	nt	nt	7	-3	-1	26	nt
CCOC(=O)C1CCN(C(=O)c2c(C)oc3c2C(=O)c2ccccc2C3=O)CC1	58*	5	72*	43	-2	22	45*	67*
COc1ccc(-n2nc3c(N4CCC(C(=O)NCCc5ccccc5C)CC4)nnc(C)c3c2C)cc1	36	-21	19	-4	-14	33	nt	nt

Screening data: PubChem, several laboratories
